24 compounds from PubChem BioAssay can be followed below.

Each structure is given as a SMILES string.

The nature of this assay: differential killing of epithelial or mesenchymal cells, primary screen, imaging, PC-3E GFP, TEM4-18 mCherry, co-culture (AID 1345086).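 Further: cells exposed to compound for 72 h before imaging.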 To be noted: imaging cell counts, measured here: mesenchymal TEM4-18 mCherry cell survival, at 1 µM.
Compound `CC1=CO[C@]2(C1=O)[C@H]1C(=O)O[C@]3(C[C@@H]2C)C(C)=CC(=O)O[C@]13O` showed a normalised cell number of 0.99.

`C/C=C/[C@@H]1CC[C@@H]2C[C@H](C)CC[C@H]2[C@]1(C)C(=O)[C@H]1OC(=O)[C@@H](CO)N(C)C1=O` had a normalised cell number of 1.15.

With `COC(=O)[C@@H]1C(O)CC[C@H]2CN3CCc4c([nH]c5ccccc45)[C@@H]3C[C@@H]21` (some centres undefined), the normalised cell number was 1.07.

`NC(=O)c1cc(F)c(F)cc1NC1CC1` gave a normalised cell number of 1.16.

On to `COc1cc(O)c2c(c1)[C@@H](O)[C@@]13CO[C@@H](O)[C@@]1(O3)C2=O`, for which the normalised cell number was determined as 1.1.

As to `CC(CCC(=O)O)[C@H]1CCC2C3C(C[C@H](O)[C@@]21C)[C@@]1(C)CC[C@@H](O)C[C@H]1C[C@H]3O` (some centres undefined), the normalised cell number was 0.98.

Turning to `CO[C@H]1CC(O[C@@H]2/C(C)=C/C[C@@H]3C[C@@H](C[C@]4(C=C[C@H](C)[C@@H](C5CCCCC5)O4)O3)OC(=O)[C@@H]3C=C(C)[C@@H](O)C4OC/C(=C\C=C\[C@@H]2C)[C@]43O)O[C@@H](C)C1O[C@H]1C[C@H](OC)[C@@H](O)[C@H](C)O1` (some centres undefined), the normalised cell number is 1.1.

`COC(=O)[C@@H]1OC(=O)C2OC23[C@@]1(C)CCC1[C@@]2(C)CCC(=O)C(C)(C)C2C[C@@H](OC(C)=O)[C@]13C` (some centres undefined) gave a normalised cell number of 1.11.

For `CC(=O)OC1CCC2(C)C(=CC=C3C2CCC2(C)C3CCC2C(C)/C=C/C(C)C(C)C)C1(C)C` (centres undefined), the normalised cell number turned out to be 0.96.

With `COc1c(N2CC[C@@H](CN)C2)c(F)cc2c(=O)c(C(=O)O)cn(Cc3ccc(-c4ccccc4)cc3)c12`, the normalised cell number stood at 0.98.

`C#C[C@]1(O)CC[C@@H]2C3[C@H](C)CC4=C(CCC(=O)C4)[C@H]3CC[C@@]21C` (some centres undefined) yielded a normalised cell number of 1.21.

`Nc1nc2ncc(CNc3ccc(C(=O)NC(CCC(=O)O)C(=O)O)cc3)nc2c(=O)[nH]1` (centres undefined) came in with a normalised cell number of 1.23.

Turning to `CC(CC(=O)N1CCOC1=O)N1C(=S)OC[C@@H]1Cc1ccccc1` (some centres undefined), the normalised cell number came to 0.95.

In turn, `Clc1ccc(Br)cc1OCC1CCCNC1` (centres undefined) came in with a normalised cell number of 1.17.

With `CCC[C@H]1Cc2cc3c(-c4c(O)cc(O)c5c(O)c6c(cc45)C[C@H](CCC)OC6=O)c(O)cc(O)c3c(O)c2C(=O)O1`, the normalised cell number was 0.77.

In turn, `O=C1Cc2cc(O)ccc2O1` showed a normalised cell number of 1.14.

`Nc1ncnc2c1ncn2C1C[C@H](O)[C@@H](CO)O1` (some centres undefined) had a normalised cell number of 0.91.

Compound `CC(C)[C@@H]1CC[C@]2(CO2)[C@@H]2C(=O)OCC(C(=O)O)=C[C@H]21` yielded a normalised cell number of 1.05.

In turn, `COc1cc2c(c3oc4ccccc4c(=O)c13)[C@@H]1C=CO[C@@H]1O2` showed a normalised cell number of 0.4.

For the compound `COC(=O)CNC(=O)c1ccc([C@H](O)c2ccccc2)cn1`, the normalised cell number came out at 0.87.

Consider `C[C@@]1(N)CCCCCN(c2c(F)cc3c(=O)c(C(=O)O)cn(C4CC4)c3c2Cl)C1`, for which the normalised cell number worked out at 1.

With `CCSC(SCC)[C@@H]1NC(=O)O[C@H]1[C@H](O)[C@H](O)CO`, the normalised cell number amounted to 1.12.

`O=c1c(O)c(-c2ccccc2)oc2cc(O)cc(O)c12` yielded a normalised cell number of 0.96.

In turn, `COc1c(N2CC[C@@H](CN)C2)c(F)cc2c(=O)c(C(=O)O)cn(Cc3ccc4ccccc4c3)c12` had a normalised cell number of 0.93.
